In the supplement of paper PMC7411054:
Structures can show the parent of a compound that is named as a salt.

Key:
Details in all cases: treatment time: 24 h
A549-ACTB-RAB5A [1] = experiment: lowest phenotypically active concentration; higher = less potent
Outline: (§1)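 Each of fifteen gene-edited A549, HepG2 and WPMY1 reporter lines, marked with BFP for segmentation and GFP and RFP/FusionRed, was treated in four wells at 0.3, 1, 3 or 9 µM for 24 h prior to live imaging. Normalisation of per-well live-cell features used solvent control wells. Deviation needed ≥3 of 4 wells beyond the 95th percentile of control Euclidean distances, and reproducibility needed a median replicate Pearson correlation above the 95th percentile of non-replicates. Both were required for phenotypic activity.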

A549-CANX-COX4 [2] = experiment: as above
Outline: as §1

A549-GM130-SQSTM1 [3] = experiment: as above
Outline: as §1

A549-TP53BP1-CLTA [4] = experiment: as above
Outline: as §1

A549-TUBA1B-RELA [5] = experiment: as above
Outline: as §1

A549-ACTB-RAB5A [6] = experiment: phenotypically active (imaging signature differs from DMSO and reproducible) at any of 0.3-9 uM (binary (1 = active, 0 = inactive)); higher = active
Outline: as §1

A549-CANX-COX4 [7] = experiment: as above
Outline: as §1

A549-GM130-SQSTM1 [8] = experiment: as above
Outline: as §1

A549-TP53BP1-CLTA [9] = experiment: as above
Outline: as §1

A549-TUBA1B-RELA [10] = experiment: as above
Outline: as §1

HepG2-ACTB-RAB5A = experiment: as above
Outline: as §1

HepG2-CANX-COX4 = experiment: as above
Outline: as §1

HepG2-GM130-SQSTM1 = experiment: as above
Outline: as §1

HepG2-TP53BP1-CLTA = experiment: as above
Outline: as §1

HepG2-TUBA1B-RELA = experiment: as above
Outline: as §1

WPMY1-ACTB-RAB5A = experiment: as above
Outline: as §1

WPMY1-CANX-COX4 = experiment: as above
Outline: as §1

WPMY1-GM130-SQSTM1 = experiment: as above
Outline: as §1

WPMY1-TP53BP1-CLTA = experiment: as above
Outline: as §1

WPMY1-TUBA1B-RELA = experiment: as above
Outline: as §1

COc1ccccc1-c1c[nH]c2ncc(-c3cncc(C(=O)N(C)C)c3)cc12
active: phenotypically active (A549-ACTB-RAB5A [6]) 1 | phenotypically active (A549-CANX-COX4 [7]) 1 | phenotypically active (A549-GM130-SQSTM1 [8]) 1 | phenotypically active (A549-TP53BP1-CLTA [9]) 1 | phenotypically active (A549-TUBA1B-RELA [10]) 1 | phenotypically active (HepG2-ACTB-RAB5A) 1 | phenotypically active (HepG2-CANX-COX4) 1 | phenotypically active (HepG2-GM130-SQSTM1) 1 | phenotypically active (HepG2-TP53BP1-CLTA) 1 | phenotypically active (HepG2-TUBA1B-RELA) 1 | phenotypically active (WPMY1-ACTB-RAB5A) 1 | phenotypically active (WPMY1-CANX-COX4) 1 | phenotypically active (WPMY1-GM130-SQSTM1) 1 | phenotypically active (WPMY1-TP53BP1-CLTA) 1 | phenotypically active (WPMY1-TUBA1B-RELA) 1
≤ 0.3 µM: lowest phenotypically active concentration (A549-ACTB-RAB5A [1]) | lowest phenotypically active concentration (A549-GM130-SQSTM1 [3]) | lowest phenotypically active concentration (A549-TP53BP1-CLTA [4]) | lowest phenotypically active concentration (A549-TUBA1B-RELA [5])
1 µM: lowest phenotypically active concentration (A549-CANX-COX4 [2])

NC(=O)Nc1cc(-c2cccc(F)c2)sc1C(=O)N[C@H]1CCCNC1 [AZD 7762 hydrochloride]
≤ 0.3 µM: lowest phenotypically active concentration (A549-GM130-SQSTM1 [3]) | lowest phenotypically active concentration (A549-TP53BP1-CLTA [4]) | lowest phenotypically active concentration (A549-TUBA1B-RELA [5])
active: phenotypically active (A549-ACTB-RAB5A [6]) 1 | phenotypically active (A549-CANX-COX4 [7]) 1 | phenotypically active (A549-GM130-SQSTM1 [8]) 1 | phenotypically active (A549-TP53BP1-CLTA [9]) 1 | phenotypically active (A549-TUBA1B-RELA [10]) 1 | phenotypically active (HepG2-ACTB-RAB5A) 1 | phenotypically active (HepG2-CANX-COX4) 1 | phenotypically active (HepG2-GM130-SQSTM1) 1 | phenotypically active (HepG2-TP53BP1-CLTA) 1 | phenotypically active (HepG2-TUBA1B-RELA) 1 | phenotypically active (WPMY1-ACTB-RAB5A) 1 | phenotypically active (WPMY1-CANX-COX4) 1 | phenotypically active (WPMY1-GM130-SQSTM1) 1 | phenotypically active (WPMY1-TP53BP1-CLTA) 1 | phenotypically active (WPMY1-TUBA1B-RELA) 1
1 µM: lowest phenotypically active concentration (A549-ACTB-RAB5A [1]) | lowest phenotypically active concentration (A549-CANX-COX4 [2])

NC(=O)Nc1sc(-c2ccc(F)cc2)cc1C(N)=O
3 µM: lowest phenotypically active concentration (A549-ACTB-RAB5A [1]) | lowest phenotypically active concentration (A549-CANX-COX4 [2]) | lowest phenotypically active concentration (A549-GM130-SQSTM1 [3]) | lowest phenotypically active concentration (A549-TUBA1B-RELA [5])
9 µM: lowest phenotypically active concentration (A549-TP53BP1-CLTA [4])
active: phenotypically active (A549-ACTB-RAB5A [6]) 1 | phenotypically active (A549-CANX-COX4 [7]) 1 | phenotypically active (A549-GM130-SQSTM1 [8]) 1 | phenotypically active (A549-TP53BP1-CLTA [9]) 1 | phenotypically active (A549-TUBA1B-RELA [10]) 1 | phenotypically active (HepG2-ACTB-RAB5A) 1 | phenotypically active (HepG2-CANX-COX4) 1 | phenotypically active (HepG2-GM130-SQSTM1) 1 | phenotypically active (HepG2-TP53BP1-CLTA) 1 | phenotypically active (HepG2-TUBA1B-RELA) 1 | phenotypically active (WPMY1-ACTB-RAB5A) 1 | phenotypically active (WPMY1-CANX-COX4) 1 | phenotypically active (WPMY1-GM130-SQSTM1) 1 | phenotypically active (WPMY1-TP53BP1-CLTA) 1 | phenotypically active (WPMY1-TUBA1B-RELA) 1

COc1ccc(S(=O)(=O)N(CCO)c2ccccc2CN(C)C/C=C/c2ccc(Cl)cc2)cc1
9 µM: lowest phenotypically active concentration (A549-CANX-COX4 [2]) | lowest phenotypically active concentration (A549-TP53BP1-CLTA [4])
active: phenotypically active (A549-ACTB-RAB5A [6]) 1 | phenotypically active (A549-CANX-COX4 [7]) 1 | phenotypically active (A549-GM130-SQSTM1 [8]) 1 | phenotypically active (A549-TP53BP1-CLTA [9]) 1 | phenotypically active (A549-TUBA1B-RELA [10]) 1 | phenotypically active (HepG2-ACTB-RAB5A) 1 | phenotypically active (HepG2-CANX-COX4) 1 | phenotypically active (HepG2-GM130-SQSTM1) 1 | phenotypically active (HepG2-TP53BP1-CLTA) 1 | phenotypically active (HepG2-TUBA1B-RELA) 1 | phenotypically active (WPMY1-ACTB-RAB5A) 1 | phenotypically active (WPMY1-CANX-COX4) 1 | phenotypically active (WPMY1-GM130-SQSTM1) 1 | phenotypically active (WPMY1-TP53BP1-CLTA) 1 | phenotypically active (WPMY1-TUBA1B-RELA) 1
3 µM: lowest phenotypically active concentration (A549-ACTB-RAB5A [1]) | lowest phenotypically active concentration (A549-GM130-SQSTM1 [3]) | lowest phenotypically active concentration (A549-TUBA1B-RELA [5])

CN(C)C1CCN(C(=O)c2ccc(NC(=O)Nc3ccc(-c4nc(N5CCOCC5)nc(N5CCOCC5)n4)cc3)cc2)CC1
≤ 0.3 µM: lowest phenotypically active concentration (A549-ACTB-RAB5A [1]) | lowest phenotypically active concentration (A549-CANX-COX4 [2]) | lowest phenotypically active concentration (A549-GM130-SQSTM1 [3]) | lowest phenotypically active concentration (A549-TP53BP1-CLTA [4]) | lowest phenotypically active concentration (A549-TUBA1B-RELA [5])
active: phenotypically active (A549-ACTB-RAB5A [6]) 1 | phenotypically active (A549-CANX-COX4 [7]) 1 | phenotypically active (A549-GM130-SQSTM1 [8]) 1 | phenotypically active (A549-TP53BP1-CLTA [9]) 1 | phenotypically active (A549-TUBA1B-RELA [10]) 1 | phenotypically active (HepG2-ACTB-RAB5A) 1 | phenotypically active (HepG2-CANX-COX4) 1 | phenotypically active (HepG2-GM130-SQSTM1) 1 | phenotypically active (HepG2-TP53BP1-CLTA) 1 | phenotypically active (HepG2-TUBA1B-RELA) 1 | phenotypically active (WPMY1-ACTB-RAB5A) 1 | phenotypically active (WPMY1-CANX-COX4) 1 | phenotypically active (WPMY1-GM130-SQSTM1) 1 | phenotypically active (WPMY1-TP53BP1-CLTA) 1 | phenotypically active (WPMY1-TUBA1B-RELA) 1
